Records with an inconclusive call do not appear. Entries that show only a call come without a potency. Some structures have more than one record in an assay (separate samples or runs), and their calls can disagree. Activity calls are given as the source filed them. Unless noted, calls follow the shape of the dose curve; as a rule, active = well fitted curve in the direction sought with a large enough effect in the repeat runs; inconclusive = weak or mixed curves; inactive = no such curve, though single readings can be large; an effect the other way counts as inactive or inconclusive.
Key:
[1] = qHTS assay to identify small molecule antagonists of the estrogen receptor alpha (ER-alpha) signaling pathway using the BG1 cell line in the presence of 0.1 nM 17-beta-estradiol - cell viability counter screen (AID 1259241); also: nearly all actives have a fitted effect of over 40% in size
Outline: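 CellTiter-Fluor read (30 min, 37C) on ER-alpha/ERE-luc VM7Luc4E2 cells; 22 hr compound treatment; agonist 0.1 nM E2 final; same-well multiplex.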

[2] = qHTS assay to identify small molecule HDAC inhibitors (AID 1259364); also: top concentration of the series differs between compounds; nearly all actives have a fitted effect of over 45% in size
Outline: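 Wild-type HCT-116 cells were plated overnight, exposed to compounds for 2 h at 37 °C, then given HDAC-Glo class I/II luminogenic reagent for 30 min at room temperature before luminescence was read.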

[3] = qHTS assay to identify small molecule HDAC inhibitors - cell viability counter screen (AID 1259365); also: nearly all actives have a fitted effect of over 50% in size; also: potency is read from the fitted curve at half-maximal effect
Outline: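 To flag cytotoxic hits, 1,500 wild-type HCT-116 cells per well, plated the day before, receive test compounds for 2hr at 37 C before CellTiter-Glo reagent and a luminescence read.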

[4] = qHTS assay to identify small molecule agonists of the sonic hedgehog signaling (Shh) pathway (AID 1259368; calls by dose curve; also: series mostly up to about 92 µM; nearly all actives have a fitted effect of over 15% in size)
Outline: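 NIH/3T3-derived 3T3Gli1-Luc cells carrying a stably integrated Gli1 response element–firefly luciferase reporter were plated, left 4 hr at 37 C, then given compounds in DMSO for 24 hr. Luminescence was read 30 min after adding luciferase reagent.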

[5] = biological target: Estrogen receptor beta (Homo sapiens) (UniProt Q92731); experiment: qHTS assay to identify small molecule agonists of the estrogen receptor beta (ER-beta) signaling pathway (AID 1259377; active = well fitted activation curve with a large enough effect in the signal ratio in the repeat runs, not every such curve was filed as active; the % refers to the signal ratio)
Sequence of Estrogen receptor beta (Homo sapiens) (Q92731 whole entry, looked up): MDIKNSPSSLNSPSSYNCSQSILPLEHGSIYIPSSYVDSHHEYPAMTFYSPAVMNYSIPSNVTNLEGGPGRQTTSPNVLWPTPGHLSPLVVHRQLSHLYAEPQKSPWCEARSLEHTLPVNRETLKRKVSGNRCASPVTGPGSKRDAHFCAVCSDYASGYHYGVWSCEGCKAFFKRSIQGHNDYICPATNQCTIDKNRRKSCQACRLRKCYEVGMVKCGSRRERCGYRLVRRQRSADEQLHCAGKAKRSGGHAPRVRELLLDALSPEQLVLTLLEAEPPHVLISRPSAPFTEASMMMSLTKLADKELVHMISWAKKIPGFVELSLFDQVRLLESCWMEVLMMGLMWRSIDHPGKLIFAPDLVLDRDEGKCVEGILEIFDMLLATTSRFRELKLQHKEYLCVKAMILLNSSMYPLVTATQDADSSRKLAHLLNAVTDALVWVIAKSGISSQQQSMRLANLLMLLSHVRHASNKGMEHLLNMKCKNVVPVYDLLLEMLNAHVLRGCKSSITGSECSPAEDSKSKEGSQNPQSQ
Outline: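 Screening used GripTite ER-beta-UAS-bla cells held in 2% charcoal-stripped FBS medium. After overnight (16 hr) compound incubation at 37C, beta-lactamase activity was detected with a FRET substrate by fluorescence.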

[6] = qHTS assay to identify small molecule antagonists of the estrogen receptor beta (ER-beta) signaling pathway - cell viability counter screen (AID 1259382); also: nearly all actives have a fitted effect of over 55% in size; also: potency is read from the fitted curve at half-maximal effect
Outline: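 ER-beta-UAS-bla HEK293T cells (2,000/well, 2% charcoal-stripped FBS) were pre-incubated 6 hr at 37C, then given compound plus 1nM final 17-beta-estradiol for 16 hr. Viability was read in the same wells by CellTiter-Glo luminescence after 30 min at room temperature.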

[7] = biological target: Estrogen receptor (Homo sapiens) (UniProt P03372); experiment: qHTS assay to identify small molecule agonists of the estrogen receptor alpha (ER-alpha) signaling pathway in the presence of an antagonist (AID 1259383; calls by dose curve; also: top concentration of the series differs between compounds; nearly all actives have a fitted effect of over 15% in size)
Sequence of Estrogen receptor (Homo sapiens) (P03372 whole entry, looked up): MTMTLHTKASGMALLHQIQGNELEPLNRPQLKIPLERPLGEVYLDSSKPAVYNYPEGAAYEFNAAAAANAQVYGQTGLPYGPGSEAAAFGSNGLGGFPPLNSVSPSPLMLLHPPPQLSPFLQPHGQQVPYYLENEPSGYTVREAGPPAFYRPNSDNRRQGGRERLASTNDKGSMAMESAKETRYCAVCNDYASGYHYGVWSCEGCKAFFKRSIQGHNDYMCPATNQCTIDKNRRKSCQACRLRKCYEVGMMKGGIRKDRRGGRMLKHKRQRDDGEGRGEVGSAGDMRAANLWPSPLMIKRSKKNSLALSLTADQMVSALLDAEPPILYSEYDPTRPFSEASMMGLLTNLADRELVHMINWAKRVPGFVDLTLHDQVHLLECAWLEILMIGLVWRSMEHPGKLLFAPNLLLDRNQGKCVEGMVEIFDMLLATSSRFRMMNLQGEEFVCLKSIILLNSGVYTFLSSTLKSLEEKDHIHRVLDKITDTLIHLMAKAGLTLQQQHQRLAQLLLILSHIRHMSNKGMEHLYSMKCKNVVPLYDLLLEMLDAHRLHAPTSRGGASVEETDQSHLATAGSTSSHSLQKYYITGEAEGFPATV
Outline: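 VM7Luc4E2 cells (endogenous full-length ER-alpha, 4×ERE-luciferase) were precultured 5 days in phenol red-free medium with 10% charcoal-stripped FBS, given 10.0nM ICI-182,780 (final), then treated with compounds at 15 concentrations for 22hr at 37C; luminescence read with ONE-Glo.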

[8] = qHTS assay to identify small molecule agonists or antagonists of the thyroid stimulating hormone receptor (TSHR) signaling pathway - wild type cell line counter screen (AID 1259384; calls by dose curve)
Outline: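 Wild-type HEK293 cells were plated 18 h at 37 C/5% CO2, pin-dosed with compound plus Ro20-1724 medium, held 30 min at room temperature, then given cAMP-d2 and anti-cAMP-cryptate; fluorescence was read after 1 h. Fifteen concentrations, triplicate.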

[9] = biological target: Thyrotropin receptor (Homo sapiens) (UniProt P16473); experiment: qHTS assay to identify small molecule antagonists of the thyroid stimulating hormone receptor (TSHR) signaling pathway (AID 1259385; calls by dose curve; also: nearly all actives have a fitted effect of over 20% in size; also: potency is read from the fitted curve at half-maximal effect)
Sequence of Thyrotropin receptor (Homo sapiens) (P16473 whole entry, looked up): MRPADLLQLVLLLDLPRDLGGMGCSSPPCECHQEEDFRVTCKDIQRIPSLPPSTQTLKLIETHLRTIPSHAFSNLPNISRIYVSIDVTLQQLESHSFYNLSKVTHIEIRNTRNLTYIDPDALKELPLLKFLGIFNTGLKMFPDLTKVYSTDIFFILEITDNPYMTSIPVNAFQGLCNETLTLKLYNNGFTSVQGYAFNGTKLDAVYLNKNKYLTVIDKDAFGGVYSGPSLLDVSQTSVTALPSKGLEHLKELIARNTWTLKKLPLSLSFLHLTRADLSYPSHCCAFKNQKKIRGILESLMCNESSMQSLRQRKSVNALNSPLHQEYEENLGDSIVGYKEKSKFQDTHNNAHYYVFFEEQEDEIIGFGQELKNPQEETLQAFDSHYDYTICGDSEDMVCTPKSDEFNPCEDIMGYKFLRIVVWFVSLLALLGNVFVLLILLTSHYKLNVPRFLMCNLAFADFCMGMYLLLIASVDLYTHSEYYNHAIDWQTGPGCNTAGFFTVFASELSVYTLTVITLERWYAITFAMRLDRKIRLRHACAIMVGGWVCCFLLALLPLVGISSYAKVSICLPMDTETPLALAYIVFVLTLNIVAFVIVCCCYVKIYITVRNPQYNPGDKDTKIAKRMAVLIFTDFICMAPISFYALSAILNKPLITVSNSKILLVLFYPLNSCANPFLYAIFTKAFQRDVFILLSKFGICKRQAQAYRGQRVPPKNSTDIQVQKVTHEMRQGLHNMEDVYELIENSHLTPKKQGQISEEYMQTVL
Outline: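 TSHR-HEK293 cells were plated and held 18 h at 37C/5% CO2, then given compound plus Ro20-1724 and stimulated with TSH at 1.5 ng/mL final. After 30 min at room temperature, cAMP was detected with cAMP-d2/anti-cAMP-cryptate (1 h) by fluorescence.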

[10] = biological target: Estrogen receptor (Homo sapiens) (UniProt P03372); experiment: qHTS assay to identify small molecule antagonists of the estrogen receptor alpha (ER-alpha) signaling pathway using the BG1 cell line in the presence of 0.1 nM 17-beta-estradiol (AID 1259244); also: nearly all actives have a fitted effect of over 50% in size; also: potency is read from the fitted curve at half-maximal effect
Outline: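 VM7Luc4E2 cells (endogenous full-length ER-alpha, stable 4xERE-luciferase) were grown 5 days in phenol red-free medium with charcoal-stripped FBS, then exposed 22 h at 37C to compounds plus 0.1 nM (final) 17beta-estradiol; ONE-Glo luminescence read-out.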

[11] = qHTS assay to identify small molecule agonists of the sonic hedgehog signaling (Shh) pathway - cell viability counter screen (AID 1259366); also: nearly all actives have a fitted effect of over 50% in size; also: potency is read from the fitted curve at half-maximal effect
Outline: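 Fluorescence from CellTiter-Fluor reports live cells in this counter screen. NIH/3T3-derived Gli1-Luc reporter cells receive test compounds for 24hr at 37C; reagent goes in at 23hr.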

[12] = qHTS assay to identify small molecule antagonists of the sonic hedgehog signaling (Shh) pathway - cell viability counter screen (AID 1259367); also: nearly all actives have a fitted effect of over 55% in size; also: potency is read from the fitted curve at half-maximal effect
Outline: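 NIH/3T3-derived Gli1-Luc reporter cells (2,000 per well) rested 4 hr at 37 C, then received DMSO compounds plus conditioned medium. After 23 hr of treatment, CellTiter-Fluor was added for 1 hr at 37C and fluorescence read.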

[13] = qHTS assay to identify small molecule antagonists of the sonic hedgehog signaling (Shh) pathway (AID 1259369; calls by dose curve; also: nearly all actives have a fitted effect of over 45% in size; also: potency is read from the fitted curve at half-maximal effect)
Outline: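 NIH/3T3-derived 3T3Gli1-Luc cells with stably integrated Gli1-Luc reporter were preincubated 4hr at 37 C, then given compounds in DMSO plus Shh conditioned medium and incubated 24hr. Firefly luciferase luminescence read after 30min reagent at room temperature.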

[14] = qHTS assay to identify small molecule agonists of the androgen receptor (AR) signaling pathway in the presence of an antagonist - cell viability counter screen (AID 1259379); also: nearly all actives have a fitted effect of over 25% in size; also: potency is read from the fitted curve at half-maximal effect
Outline: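 MDA-kb2 human breast carcinoma cells (stable MMTV-luciferase, AR/GR responsive) were seeded 3,000 cells/well, pre-incubated 5 hr at 37C without CO2, then given 3.0uM nilutamide and compounds at 15 concentrations for 16 hr. Viability was read by CellTiter-Fluor fluorescence.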

[15] = qHTS assay to identify small molecule agonists of the estrogen receptor beta (ER-beta) signaling pathway - cell viability counter screen (AID 1259380); also: nearly all actives have a fitted effect of over 30% in size; also: potency is read from the fitted curve at half-maximal effect
Outline: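 ER-beta-UAS-bla HEK293T cells in medium with 2% charcoal-stripped FBS were preincubated 6 hr at 37C, dosed with compound in DMSO for 16 hr, then after the bla read, CellTiter-Glo was added for 30 min at room temperature; luminescence recorded.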

[16] = biological target: Estrogen receptor beta (Homo sapiens) (UniProt Q92731); experiment: qHTS assay to identify small molecule antagonists of the estrogen receptor beta (ER-beta) signaling pathway (AID 1259378; active = well fitted inhibition curve with a large enough effect in the signal ratio in the repeat runs, not every such curve was filed as active; the % refers to the signal ratio; also: potency is read from the fitted curve at half-maximal effect)
Outline: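 ER-beta-UAS-bla HEK293T (GripTite) cells in 2% charcoal-stripped FBS medium were preincubated 6 hr at 37C, dosed with compound, then stimulated with 1 nM E2 (final) for 16 hr; beta-lactamase reporter read by B/G FRET fluorescence after 2 hr substrate loading.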

[17] = biological target: Androgen receptor (Homo sapiens) (UniProt P10275); experiment: qHTS assay to identify small molecule agonists of the androgen receptor (AR) signaling pathway in the presence of an antagonist (AID 1259381; calls by dose curve; also: nearly all actives have a fitted effect of over 15% in size)
Sequence of Androgen receptor (Homo sapiens) (P10275 whole entry, looked up): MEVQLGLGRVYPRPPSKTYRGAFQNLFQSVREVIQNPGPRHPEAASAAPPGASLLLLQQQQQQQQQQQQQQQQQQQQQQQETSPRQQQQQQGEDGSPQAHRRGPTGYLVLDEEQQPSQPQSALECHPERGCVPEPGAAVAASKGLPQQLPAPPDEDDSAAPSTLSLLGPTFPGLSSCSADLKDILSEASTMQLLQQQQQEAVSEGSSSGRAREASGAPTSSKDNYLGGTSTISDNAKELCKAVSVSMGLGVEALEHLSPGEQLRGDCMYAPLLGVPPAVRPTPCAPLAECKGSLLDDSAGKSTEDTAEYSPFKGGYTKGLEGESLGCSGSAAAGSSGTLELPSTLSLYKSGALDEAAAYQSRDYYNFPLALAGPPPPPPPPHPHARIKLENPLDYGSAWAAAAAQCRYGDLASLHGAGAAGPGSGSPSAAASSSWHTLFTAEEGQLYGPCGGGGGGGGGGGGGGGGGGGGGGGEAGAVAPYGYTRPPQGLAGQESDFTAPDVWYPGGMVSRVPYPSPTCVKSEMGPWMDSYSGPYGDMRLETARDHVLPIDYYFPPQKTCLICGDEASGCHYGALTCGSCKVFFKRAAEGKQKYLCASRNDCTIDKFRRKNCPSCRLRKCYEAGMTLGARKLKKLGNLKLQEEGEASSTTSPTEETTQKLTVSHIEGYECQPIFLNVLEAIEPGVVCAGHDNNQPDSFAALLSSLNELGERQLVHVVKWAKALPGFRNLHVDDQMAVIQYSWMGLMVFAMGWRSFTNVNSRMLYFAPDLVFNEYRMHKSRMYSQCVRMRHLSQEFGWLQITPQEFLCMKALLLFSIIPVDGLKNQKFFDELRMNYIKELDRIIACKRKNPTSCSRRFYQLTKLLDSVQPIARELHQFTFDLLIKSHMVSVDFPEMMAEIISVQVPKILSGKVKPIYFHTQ
Outline: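 MDA-kb2 human breast carcinoma cells carrying an MMTV-luciferase reporter (AR- and GR-responsive) were treated with compounds at 15 concentrations plus 3.0uM final nilutamide for 16hr at 37C without CO2; luminescence was read after ONE-Glo addition.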

[18] = qHTS assay to identify small molecule antagonists of the androgen receptor (AR) signaling pathway using the MDA cell line in the presence of 0.5 nM R1881 - cell viability counter screen (AID 1259242); also: nearly all actives have a fitted effect of over 45% in size; also: potency is read from the fitted curve at half-maximal effect
Outline: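 MDA-kb2 cells (human breast carcinoma, stably carrying MMTV-luciferase reporter) were exposed to compounds with 0.5 nM R1881 (final) for 16 hr at 37C, 0% CO2; viability then read as live-cell protease fluorescence (CellTiter-Fluor, 30 min) in the same wells.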

[19] = biological target: Androgen receptor (Homo sapiens) (UniProt P10275); experiment: qHTS assay to identify small molecule antagonists of the androgen receptor (AR) signaling pathway using the MDA cell line in the presence of 0.5 nM R1881 (AID 1259243); also: potency is read from the fitted curve at half-maximal effect; nearly all actives have a fitted effect of over 50% in size
Outline: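 MDA-kb2 human breast carcinoma cells carrying an MMTV-luciferase reporter (AR- and GR-responsive) were plated, rested 5 hr at 37C, dosed with compounds, then stimulated with 0.5 nM R1881 (final) for 16 hr; luminescence was read after ONE-Glo.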

Row | SMILES | Potency [1] | Potency [2] | Potency [3] | Potency [4] | Potency [5] | Potency [6] | Potency [7] | outcome [8] | Potency [9] | Potency [10] | Potency [11] | Potency [12] | Potency [13] | Potency [14] | Potency [15] | Potency [16] | Potency [17] | Potency [18] | Potency [19]
1 | CCCCN1C(=O)[C@@H]([C@H](O)C2CCCCC2)NC(=O)C12CCN(Cc1ccc(Oc3ccc(C(=O)O)cc3)cc1)CC2 | inactive | inactive | inactive | inactive | inactive | inactive | inactive | inactive | inactive |  |  |  |  |  |  |  |  |  | 
2 | CCCC/C=C/CCCCO | inactive | inactive | inactive | inactive |  | inactive | inactive |  | inactive | inactive | inactive | inactive | inactive |  |  |  |  |  | 
3 | CCC(Cl)C(Cl)C(Cl)CC(Cl)C(Cl)C(C)Cl (centres undefined) | inactive | inactive |  | inactive | inactive | inactive |  | inactive | inactive |  | inactive | inactive | inactive | inactive |  |  |  |  | 
4 | Clc1ccc2n[nH]nc2c1 | inactive | inactive | inactive | inactive |  | inactive |  | inactive | inactive |  | inactive |  | inactive | inactive | inactive |  |  |  | 
5 | CNCc1cc(F)ccc1Oc1ccc(Cl)c(Cl)c1 | inactive | inactive | inactive | inactive | inactive |  | inactive | inactive | inactive | 54.5 µM (active) |  |  | 12.2 µM (active) | 54.5 µM (active) | 27.3 µM (active) |  |  |  | 
6 | CCCCCCCC/C=C/CCCCCCCC1=NCCN1CCO | inactive | inactive | inactive | inactive |  | 54.5 µM (active) |  |  |  |  |  |  | 54.5 µM (active) | 61.1 µM (active) | 27.3 µM (active) | 54.5 µM (active) | inactive |  | 
7 | CCc1cc(SCc2sc(-c3ccc(C(F)(F)F)cc3)nc2CN2CCN(c3ccc(OC)cc3)CC2)ccc1OCC(=O)O | inactive | inactive | 24.3 µM (active) | inactive | inactive | 4.33 µM (active) |  | inactive |  |  |  | inactive |  |  | 4.33 µM (active) | 5.45 µM (active) |  |  | 
8 | Clc1ccccc1C(c1ccccc1)(c1ccccc1)n1ccnc1 |  | inactive | inactive | inactive | inactive | 15.4 µM (active) | inactive | inactive | 54.5 µM (active) | 24.3 µM (active) and inactive | 13.7 µM (active) |  | 13.3 µM (active) | 30.6 µM (active) and inactive | 17.2 µM (active) | 8.41 µM (active) |  | 43.3 µM (active) and inactive | 
9 | CC/C(=C(\c1ccc(O)cc1)c1ccc(OCCN(C)C)cc1)c1ccccc1 |  | inactive |  | inactive |  | 27.4 µM (active) |  | inactive | 77.1 µM (active) |  | 21.7 µM (active) | 30.7 µM (active) | 9.71 µM (active) | 61.3 µM (active) | 24.4 µM (active) |  | inactive |  | 61.3 µM (active)
10 | NNc1nc(-c2ccc(N)cc2)cs1 |  | inactive |  | inactive | inactive |  |  | inactive |  | inactive | inactive |  |  |  | 15.4 µM (active) | inactive |  |  | 
11 | CCN(CC)CCCC(C)Nc1c2ccc(Cl)cc2nc2ccc(OC)cc12 (centres undefined) | inactive |  |  | inactive |  |  |  |  |  |  |  | inactive | 29.8 µM (active) | 11.9 µM (active) | 6.68 µM (active) |  |  |  | 
12 | Nc1nc2ccccc2n1Cc1ccc(F)cc1 |  | inactive | inactive | inactive |  | inactive | inactive |  | inactive | 10.6 µM (active) | inactive | inactive |  | 26.6 µM (active) |  |  | inactive |  | 7.5 µM (active)
13 | O=C1c2c(O)ccc(Nc3ccc(CCO)cc3)c2C(=O)c2c([N+](=O)[O-])ccc(O)c21 |  | inactive |  | inactive | inactive | inactive |  |  |  | inactive |  | 48.6 µM (active) |  | 43.3 µM (active) | 17.2 µM (active) |  | inactive |  | 54.5 µM (active)
14 | CCCCCCCCCCCCc1ccc(O)cc1 |  | inactive | inactive | inactive |  | 48.6 µM (active) |  | inactive | inactive | 61.1 µM (active) |  |  | inactive |  | 43.3 µM (active) |  |  |  | 
15 | CC(=O)N1CCN(c2ccc(OC[C@H]3CO[C@](Cn4ccnc4)(c4ccc(Cl)cc4Cl)O3)cc2)CC1 |  | inactive |  | inactive |  | 30.6 µM (active) | inactive | inactive |  | 27.3 µM (active) | 54.5 µM (active) | 27.3 µM (active) | 3.06 µM (active) | 54.5 µM (active) | 48.6 µM (active) | 21.7 µM (active) |  | 61.1 µM (active) | 

Reference: PubChem BioAssay (Tox21)
